Our source for the inhibition values is PubChem BioAssay AID1510 (The Scripps Research Institute Molecular Screening Center, 2009).

Screen size: about 220,000 compounds; about 570 (0.26%) were called active. Rule as the data show it: active = inhibition above about 29%; inactive = the rest. Many of the other results were omitted from the sample, so actives are more common in it than they were.

Sphingosine 1-phosphate receptor 4 (Homo sapiens), sequence (O95977 whole entry, looked up): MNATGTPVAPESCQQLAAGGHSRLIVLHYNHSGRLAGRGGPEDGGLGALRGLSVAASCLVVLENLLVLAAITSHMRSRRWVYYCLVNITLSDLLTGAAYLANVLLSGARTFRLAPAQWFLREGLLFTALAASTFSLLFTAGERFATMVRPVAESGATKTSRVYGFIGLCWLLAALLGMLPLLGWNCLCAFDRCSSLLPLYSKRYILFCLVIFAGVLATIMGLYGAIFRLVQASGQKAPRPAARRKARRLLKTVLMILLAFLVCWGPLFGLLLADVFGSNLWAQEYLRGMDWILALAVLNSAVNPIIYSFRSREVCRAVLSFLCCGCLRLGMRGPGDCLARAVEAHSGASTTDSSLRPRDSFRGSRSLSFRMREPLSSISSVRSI

This experiment has as its target Sphingosine 1-phosphate receptor 4 (Homo sapiens) (UniProt O95977). In words: blockers of human S1P4 receptor – cell-based, primary screen (AID 1510).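 Also: 0% = wells stimulated with agonist and 100% = vehicle wells without agonist.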 The note with it: S1P4-expressing cells, antagonist mode, reporter read-out; at 4.98 µM; active compounds read high.
Regarding `COc1ccc(C)c(Cn2c(-c3nonc3N)nc3ccccc32)c1`, the inhibition – broadly, the drop in the measured response relative to a control, in per cent – was -20.7% (inactive). Turning to `CCN(CCNC(=O)C1=C(C)C(=O)OC12CCC(C)CC2)c1ccccc1` (stereo not given), the inhibition is 7.01% (inactive). The value for `CC1(C)CCCC2=C1CC1C(=O)N(c3ccccc3)C(=O)C1C2` (stereo not given) was -11.5% (inactive). On to `COc1ccc(NC(=O)/C(Cl)=C(/Cl)S(=O)Cc2ccc(C)cc2)cn1` (stereo not given), for which the inhibition is 59.5% (active). For the compound `Cc1ccc(CCC(=O)Nc2ncc(Cc3cc(Cl)ccc3Cl)s2)o1`, the inhibition was -6.95% (inactive). Then `COc1ccc(Nc2nc(-c3ccccc3)cs2)cc1`, with -20.3% (inactive). Then `CC(C)N(C(=O)c1ccc(-c2ccccc2F)cc1)C(C)C`, with 26.9% (inactive).

For the compound `O=C(O)CSc1nccn1-c1cccc(Cl)c1`, the inhibition is -14.5% (inactive). On to `COc1ccc(NC(=S)Nc2ccccc2Cl)cn1`, for which the inhibition is -10.6% (inactive).

For `COc1ccc(C[C@H]2CN3C(=NC[C@H]3C)N2CCNC(=O)CCC2CCCCC2)cc1`, the inhibition was -5.06% (inactive).

On to `CCOC(=O)/C=C/C(=O)OCC(=O)NC(c1ccccc1)c1ccccc1`, for which the inhibition was 36.3% (active). Consider `CC(C)(C)C(=O)NCCCNc1ccc([N+](=O)[O-])cc1`, for which the inhibition is 4.36% (inactive). Consider `CCc1c(C)nc2cc(C)[nH]n2c1=O`, for which the inhibition is 5.94% (inactive).

As to `Cc1cc(NC(=O)CSCc2ccccc2C)no1`, the inhibition is -4.86% (inactive). Then `COC(=O)c1ccc(S(=O)(=O)NCc2ccccc2)n1C`, with -20.7% (inactive). `Cc1cc2oc(C(=O)Nc3c(C)n(C)n(-c4ccccc4)c3=O)c(C)c2cc1Cl`: the inhibition was 29.2% (active). Regarding `CC(C)(C)NC(=O)C(=O)NCc1ccncc1`, the inhibition was -14.6% (inactive). The value for `Cc1ccc(S(=O)(=O)Nc2nc3ccccc3s2)cc1[N+](=O)[O-]` was -9.6% (inactive); that for `Cn1c(N)c(C(=O)COC(=O)c2cnc(Cl)c(Cl)c2)c(=O)n(C)c1=O` was -6.76% (inactive).

As for `O=C(Nc1ccccc1Cl)c1ccc2nsnc2c1`, the inhibition was -7.15% (inactive). With `CCCCCCCC(=O)NC(Nc1ccccc1OC)C(Cl)(Cl)Cl` (stereo not given), the inhibition is 8.46% (inactive). The value for `C=CS(=O)c1sc(Cl)c(N2CCOCC2)c1[N+](=O)[O-]` (stereo not given) was 46.3% (active). For the compound `S=C(NCC1CCCO1)N1CCN(c2ccc(Cl)c(Cl)c2)CC1` (stereo not given), the inhibition is 4.85% (inactive). For the compound `O=C(O)c1ccn(COc2ccc(Br)cc2)n1`, the inhibition was 3.75% (inactive).

For `O=C(CSc1cccc[n+]1[O-])NCCCc1ccccc1`, the inhibition was 14.6% (inactive).

With `Cc1cccc(N2CCN(C(=O)c3ccccc3NC(=O)C3CCCCC3C(=O)O)CC2)c1` (stereo not given), the inhibition is -7.71% (inactive). The value for `O=C(NNC(=S)Nc1ccc(Br)cc1Cl)c1ccco1` was -12.4% (inactive); that for `CC(=O)c1cc(C#N)c(N2CC(C)OC(C)C2)nc1C` (stereo not given) was -33.6% (inactive). For `Cc1[nH]c2ccccc2c1-c1ccc(Cl)nn1`, the inhibition was 2.48% (inactive).

For the compound `Cc1cc(Nc2cccc(C)c2C)n2ncnc2n1`, the inhibition is -10.4% (inactive). The value for `O=c1c2cc(-c3ccccc3)sc2nc2n1N=C(c1cccs1)CS2` was -3.31% (inactive). The value for `CN(C(=O)CSc1nnc(Nc2ccccc2)s1)C1CCS(=O)(=O)C1` (stereo not given) was -10.1% (inactive); that for `O=C(O)CCC(=O)Nc1nc2ccc([N+](=O)[O-])cc2s1` was -2.95% (inactive). The value for `O=C(/C=C/c1ccc(Cl)c([N+](=O)[O-])c1)c1ccc(O)cc1` was 46.2% (active). On to `O=C(Nc1ccccc1Cc1ccccc1)c1ccc2c(c1)SC1=NS(=O)(=O)CCN12`, for which the inhibition is -10.9% (inactive). The value for `CC(C)c1ccc(N2CCN(C(=O)c3ccccc3NC(=O)/C=C(\C(=O)O)c3ccccc3)CC2)cc1` was 96% (active); that for `O=C(CSc1nnnn1-c1ccc(O)cc1)c1ccc(F)cc1` was 6.46% (inactive). Then `Cc1cc(SCC(=O)c2ccccc2)nc(SCC(=O)c2ccccc2)n1`, with -17.1% (inactive); and `COC(=O)CC1=NN(c2nc(C)cc(C)n2)C(=O)C1`, with -14.2% (inactive); and `O=C(CC1NCCNC1=O)Nc1cc(Cl)cc(Cl)c1` (stereo not given), with -3.46% (inactive). Turning to `Cc1ccc(NC(=O)CC2C(=O)N(Cc3ccccc3)C(=S)N2NC(=O)c2cccc(F)c2)c(C)c1` (stereo not given), the inhibition is 6.19% (inactive). Then `Cn1c(CCC(=O)OCC(=O)NCc2ccccc2Cl)nc(=O)c2ccccc21`, with -5.53% (inactive).

Take `CN(C)c1ccc(/C=C/C(=O)c2ccc(C(C)(C)C)cc2)cc1[N+](=O)[O-]`: the inhibition was -10.1% (inactive). The value for `Oc1ccc(-c2nncn2-c2ccccc2)cc1` was -11.3% (inactive). Consider `Cc1nc2nc(SCC(=O)c3ccccc3)[nH]c2cc1Br`, for which the inhibition was 6.48% (inactive). Then `CN(C)C(=O)CSc1n[nH]c(-c2ccco2)n1`, with -22.7% (inactive); and `O=C1c2cccc3cc(Br)cc(c23)C(=O)N1Nc1ccccc1`, with -15.2% (inactive). In the case of `Cc1nn(CC#N)c(=O)n1N(C)c1ncc(C(F)(F)F)cc1Cl`, the inhibition is -4.17% (inactive). Then `COCC(=O)Nc1cc(C(=O)OC)cc(C(=O)OC)c1`, with -10.1% (inactive); and `CCc1ccc(S(=O)(=O)NCC(O)COc2ccc(OC)cc2)cc1` (stereo not given), with 2% (inactive); and `CCc1c(C)nc2cc(-c3cccs3)[nH]n2c1=O`, with 48.1% (active). For the compound `Brc1ccc(-c2nn[nH]n2)cc1`, the inhibition is 11.9% (inactive). The value for `Cn1nnnc1NCc1ccc(Cl)c(Cl)c1` was 4.37% (inactive); that for `COc1ccc(Nc2cc(Cl)ccc2C(=O)O)cn1` was 0.55% (inactive); that for `O=C(Nc1nnc(CCN2CCCCC2)s1)c1cccc(Cl)c1` was 6.03% (inactive). Then `Cc1ccc(NC(=O)OCc2cncs2)cc1`, with 6.88% (inactive); and `O=C(O)/C=C/c1ccc2c(c1)OCCO2`, with -7.83% (inactive); and `CN(C)c1ccc(C(=S)N2CCN(C(=S)Nc3ccc(Cl)cc3)CC2)cc1`, with -3.9% (inactive). Then `CCc1ccc2ncc(C(=O)c3ccccc3)c(N3CCOCC3)c2c1`, with -14.8% (inactive); and `CC(=O)Nc1ccc(S(=O)(=O)Nc2nccc(/C=C/c3ccccc3F)n2)cc1`, with -21.4% (inactive); and `C/C(=N\Nc1ccc([N+](=O)[O-])cc1)c1ccc(-n2nncc2C(C)(C)C)cc1`, with -11.5% (inactive). In the case of `O=C(/C=C/c1ccc(Cl)c([N+](=O)[O-])c1)c1cccnc1`, the inhibition is 2.24% (inactive).

Take `CN1CCN(S(=O)(=O)c2cccc(C(=O)O)c2)CC1`: the inhibition is -2.81% (inactive). For the compound `O=C(Nc1ccc(F)cc1F)N1CCCN(CCOc2ccccc2)CC1`, the inhibition was 6.19% (inactive).

Regarding `CC(=O)c1cccc(NC(=O)[C@@H](NC(N)=O)C(C)C)c1`, the inhibition was -13.9% (inactive). The value for `CS(=O)(=O)N(CC(=O)N1CCN(c2ccc(F)cc2)CC1)C1CCCCC1` was -13.7% (inactive); that for `Cc1ccc2cc(/C=N/Nc3ccc(C(=O)O)cc3)c(Cl)nc2c1` was 4.36% (inactive); that for `Cc1nc2cc3c(cc2s1)OCO3` was -20.6% (inactive).

Regarding `CCN(CC)S(=O)(=O)c1ccc(C)c(NC(=O)COc2ccc(Br)cc2Cl)c1`, the inhibition is -3.44% (inactive). `CC[C@H]1CN2CCc3cc(OC)c(OC)cc3[C@@H]2C[C@@H]1C[C@H]1NCCc2cc(OC)c(OC)cc21`: the inhibition is 82.3% (active). `Cc1cc(C)cc(Oc2nc3c(C)cccn3c(=O)c2/C=C(\C#N)C(=O)NC2CCS(=O)(=O)C2)c1` (stereo not given): the inhibition is -10.8% (inactive). For the compound `COc1ccc(NC(=S)NCCNC(C)=O)cc1`, the inhibition was 4.01% (inactive). For the compound `O=C(CC(O)(C(F)(F)F)C(F)(F)F)Nc1ccc(Cl)c(Cl)c1`, the inhibition was 33.2% (active). On to `COCc1cc(=O)oc2cc(NS(=O)(=O)c3ccc(C)cc3)ccc12`, for which the inhibition is 13.1% (inactive).

Take `CCOc1ccc2nc(C(=O)N3CCCC(C)C3)sc2c1` (stereo not given): the inhibition was 14.6% (inactive). In the case of `COC(=O)c1ccccc1NC(=O)C1CCN(S(=O)(=O)c2cc(OC)ccc2OC)CC1`, the inhibition was -24.9% (inactive). The value for `O=C(Nc1ccccc1)c1nnsc1S(=O)(=O)c1ccc(Cl)cc1` was 93.8% (active); that for `COc1ccccc1CNC(=O)Cn1c(=O)oc2cc(Cl)ccc21` was 0.8% (inactive). As for `O=C(C1CCN(S(=O)(=O)c2ccc(Br)s2)CC1)N1CCN(C2CCCCC2)CC1`, the inhibition is -2.03% (inactive). Then `C=CCOCCN(C)C1=NS(=O)(=O)c2ccccc21`, with -5.99% (inactive); and `O=C(/C=C/c1ccc(Cl)cc1Cl)c1cccnc1`, with 47.2% (active). Then `Cc1cc(/C=N/NC(N)=O)c(C)n1C1CCCCC1`, with 16.8% (inactive); and `CC(=O)Nc1ccc(S(=O)(=O)NC2(C(F)(F)F)C(=O)Nc3c2c(=O)[nH]c(=O)n3Cc2ccccc2)cc1` (stereo not given), with -16.6% (inactive). The value for `Cc1ccc(C2CCN(C(=S)Nc3cccc(Cl)c3)C2)cc1` (stereo not given) was 3.99% (inactive); that for `CCCCCC(O)c1cccc(OCc2ccc3ccccc3n2)c1` (stereo not given) was -14.6% (inactive).

As to `COc1ccc(Cl)cc1CSc1ncn[nH]1`, the inhibition was -3.23% (inactive). With `CC(C)C(C)(C#N)NC(=O)CSc1nncn1-c1ccccc1` (stereo not given), the inhibition was -9.99% (inactive). Then `O=C(NNC(=S)NC(=O)c1cn(-c2ccccc2)nc1-c1ccccc1)c1ccncc1`, with 13.1% (inactive). For `COCCCN(C(=S)Nc1c(C)cc(C)cc1C)C(C)c1ccncc1` (stereo not given), the inhibition was -9.1% (inactive). Then `CC(C)NC(=S)N1CCN(S(C)(=O)=O)CC1`, with -10.4% (inactive). `C=C(C)CNC(=S)Nc1ccc(S(=O)(=O)Nc2cnc3ccccc3n2)cc1`: the inhibition is 2.29% (inactive).

For `Cc1nc([N+](=O)[O-])cn1CC(=O)Nc1ccc2c(c1)OCO2`, the inhibition is -4.57% (inactive).

On to `CN(C)CCNC(=O)Cc1ccc([N+](=O)[O-])cc1`, for which the inhibition is -16% (inactive). `CCNC(=O)NNC(=O)C1CC(c2cccs2)=NO1` (stereo not given): the inhibition is -2.29% (inactive).

For `Cc1cc(C)n(-c2nnc(N3CCN(c4ccccc4)CC3)nn2)n1`, the inhibition is 9.76% (inactive).
